Measured values taken from PubChem BioAssay (NCI).
Compounds without any hit were thinned out: in the full panel of roughly 83,000, 20% have a hit.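 Activity criterion: percent growth below 10, measured after cells in 96-well plates were exposed to a single compound concentration for 48 hours.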 Active and inactive are the calls of the source.

Experiments:
Test in all cases: NCI-60 one-dose screen, 48 h (100 = growth as untreated, 0 = no growth, -100 = all killed)
Settings in all cases: 10 µM unless noted
NCI-H23 lung = system: NCI-H23 lung
NCI-H226 lung = system: NCI-H226 lung
NCI-H322M lung = system: NCI-H322M lung
HOP-62 NSCLC = system: HOP-62 NSCLC
NCI-H460 lung = system: NCI-H460 lung
HOP-92 NSCLC = system: HOP-92 NSCLC
NCI-H522 lung = system: NCI-H522 lung
A549/ATCC NSCLC = system: A549/ATCC NSCLC
786-0 renal = system: 786-0 renal
COLO 205 colon = system: COLO 205 colon

Measured: growth

CNC(=O)c1cc(Oc2cccc3nc(Nc4ccc(Oc5ccccc5)cc4)ccc23)ccn1
inactive: NCI-H23 lung 78% | NCI-H226 lung 66% | NCI-H322M lung 99.9% | HOP-62 NSCLC 92% | NCI-H460 lung 61.9% | HOP-92 NSCLC 71.2% | NCI-H522 lung 62.7% | A549/ATCC NSCLC 58.3% | 786-0 renal 72.5% | COLO 205 colon 46%

O=C(Cn1c(=O)ccn(CCCCCCCCOc2ccc(Br)cc2)c1=O)Nc1ccc(Oc2ccc(Cl)cc2)cc1
inactive: NCI-H23 lung 47.8% | NCI-H226 lung 56.6% | NCI-H322M lung 102% | HOP-62 NSCLC 67.1% | NCI-H460 lung 56.8% | HOP-92 NSCLC 22.4% | NCI-H522 lung 44.6% | A549/ATCC NSCLC 54.4% | 786-0 renal 65.7% | COLO 205 colon 76.7%

ClCc1ccc(-c2ccc(Cn3cnc4c(Cl)nc(Cl)nc43)cc2)cc1
inactive: NCI-H23 lung 29.8% | NCI-H226 lung 68.3% | NCI-H322M lung 48.4% | 786-0 renal 13.2% | COLO 205 colon 35.3%
active: HOP-62 NSCLC -15.9% | NCI-H460 lung 7.18% | HOP-92 NSCLC -77.9% | NCI-H522 lung -20.6% | A549/ATCC NSCLC -41.5%

CSc1nc2ncnc(SC)c2[nH]1
inactive: NCI-H23 lung 96.1% | NCI-H226 lung 98.2% | NCI-H322M lung 101% | HOP-62 NSCLC 77.8% | NCI-H460 lung 109% | HOP-92 NSCLC 98.7% | NCI-H522 lung 76% | A549/ATCC NSCLC 62.3% | 786-0 renal 98.9% | COLO 205 colon 103%

CC(=O)NCC(=O)N1[C@@H]2CC[C@H]1c1ccc(Nc3ncc(C(F)(F)F)c(NC4CCC4)n3)cc12
inactive: NCI-H23 lung 27.9% [2.5 µM] | NCI-H226 lung 42.8% [2.5 µM] | NCI-H322M lung 14.2% [2.5 µM] | HOP-62 NSCLC 23% [2.5 µM] | NCI-H460 lung 16.3% [2.5 µM] | NCI-H522 lung 46.1% [2.5 µM] | A549/ATCC NSCLC 34% [2.5 µM] | 786-0 renal 42.4% [2.5 µM]
active: HOP-92 NSCLC -1.13% [2.5 µM] | COLO 205 colon -22.6% [2.5 µM]

CC(C)c1cc(CNc2nc(Nc3cc(C4CC4)[nH]n3)cc(N3CCN(C)CC3)n2)on1
inactive: 786-0 renal 10.3%
active: NCI-H23 lung -25% | NCI-H226 lung -3.34% | NCI-H322M lung -20.1% | HOP-62 NSCLC -23.5% | NCI-H460 lung -47.6% | HOP-92 NSCLC -10.9% | NCI-H522 lung -34.7% | A549/ATCC NSCLC 3.1% | COLO 205 colon -69.6%

O=c1[nH]ccc2c(S(=O)(=O)N3CCCNCC3)cccc12
inactive: NCI-H23 lung 78.5% | NCI-H226 lung 81.7% | NCI-H322M lung 29.6% | HOP-62 NSCLC 68.8% | NCI-H460 lung 95.3% | HOP-92 NSCLC 30% | NCI-H522 lung 17.3% | A549/ATCC NSCLC 81.3% | 786-0 renal 54% | COLO 205 colon 112%

COc1cc(-c2nc(C(=O)NCC(=O)O)nn2-c2ccc(Cl)cc2)cc(OC)c1OC
inactive: NCI-H23 lung 97.5% | NCI-H226 lung 87.1% | NCI-H322M lung 102% | HOP-62 NSCLC 104% | NCI-H460 lung 110% | HOP-92 NSCLC 106% | NCI-H522 lung 97.1% | A549/ATCC NSCLC 96.6% | 786-0 renal 103% | COLO 205 colon 108%

CC(C)(C)CC(C)(C)Nc1c(-c2c(O)c3ccccc3oc2=O)nc2c(Cl)cc(C(F)(F)F)cn12
inactive: NCI-H23 lung 103% | NCI-H226 lung 97.5% | NCI-H322M lung 94% | HOP-62 NSCLC 92.5% | NCI-H460 lung 107% | HOP-92 NSCLC 87.7% | NCI-H522 lung 81.4% | A549/ATCC NSCLC 85.5% | 786-0 renal 97% | COLO 205 colon 112%

CCCCCCC1(/C=N/NC(N)=O)NC(=O)NC1=O (stereo not given)
inactive: NCI-H23 lung 94% | NCI-H226 lung 91.4% | NCI-H322M lung 102% | HOP-62 NSCLC 78.3% | NCI-H460 lung 111% | HOP-92 NSCLC 110% | NCI-H522 lung 58% | A549/ATCC NSCLC 70.5% | 786-0 renal 98.2% | COLO 205 colon 91.9%

CCN(CC)C(=O)C[N+](C)(C)CCOC(c1ccccc1)c1ccccc1
inactive: NCI-H23 lung 95.2% | NCI-H226 lung 102% | NCI-H322M lung 104% | HOP-62 NSCLC 103% | NCI-H460 lung 109% | HOP-92 NSCLC 113% | NCI-H522 lung 105% | A549/ATCC NSCLC 101% | 786-0 renal 102% | COLO 205 colon 112%

O=C(Nc1ccc(C(=O)Nc2ccc(C3=NCCCN3)cc2)cc1)Nc1ccc(C2=NCCCN2)cc1
inactive: NCI-H23 lung 63% | NCI-H226 lung 67.9% | NCI-H322M lung 84.8% | HOP-62 NSCLC 87.1% | NCI-H460 lung 75% | HOP-92 NSCLC 80.5% | NCI-H522 lung 71.6% | A549/ATCC NSCLC 75.9% | 786-0 renal 96.7% | COLO 205 colon 105%

Oc1ccc(/C=N/Nc2nnc(N/N=C/c3ccc(O)cc3O)c3ccccc23)c(O)c1
active: NCI-H23 lung -58.7% | NCI-H226 lung -39.5% | NCI-H322M lung -0.934% | HOP-62 NSCLC -31.6% | NCI-H460 lung -34.1% | HOP-92 NSCLC -35.8% | NCI-H522 lung -45.4% | A549/ATCC NSCLC -58% | 786-0 renal -3.79% | COLO 205 colon -23.8%

CNC(=O)c1cc(COc2nnc(Nc3ccc(Cl)cc3)c3ccoc23)ccn1
active: HOP-62 NSCLC -75.2% | HOP-92 NSCLC -5.53% | 786-0 renal -27.1%
inactive: NCI-H23 lung 62.2% | NCI-H226 lung 21.3% | NCI-H322M lung 45.4% | NCI-H460 lung 31.2% | NCI-H522 lung 10.4% | A549/ATCC NSCLC 35.3% | COLO 205 colon 72.4%

CCN1CCN(Cc2ccc(NC(=O)Nc3nc(-c4cc(OC)c(OC)c(OC)c4)cs3)cc2C(F)(F)F)CC1
active: NCI-H460 lung -1.08% | 786-0 renal -50.9% | COLO 205 colon -68.4%
inactive: NCI-H23 lung 37.6% | NCI-H226 lung 56.8% | NCI-H322M lung 63% | HOP-62 NSCLC 49.9% | HOP-92 NSCLC 54.4% | NCI-H522 lung 55.9% | A549/ATCC NSCLC 26.1%

COc1cc2c(cc1OCCCCCCN1CCN(c3ncnc4ccccc34)CC1)N=CC1CCCN1C2=O (stereo not given)
active: NCI-H23 lung -26.1% | NCI-H226 lung -54.9% | NCI-H322M lung -2.96% | HOP-62 NSCLC -25.9% | NCI-H460 lung 3.48% | HOP-92 NSCLC -21.7% | NCI-H522 lung -55.2% | A549/ATCC NSCLC 1.08% | 786-0 renal -10.3% | COLO 205 colon -57.1%

C=CC(=O)N1CCC[C@@H](n2nc(-c3ccc(Oc4ccccc4)cc3)c3c(N)ncnc32)C1
active: NCI-H322M lung -1.22% | NCI-H522 lung 1.41%
inactive: NCI-H23 lung 95.3% | NCI-H226 lung 45% | HOP-62 NSCLC 73.1% | NCI-H460 lung 90% | HOP-92 NSCLC 28.3% | A549/ATCC NSCLC 46.6% | 786-0 renal 30.4% | COLO 205 colon 61.3%

CSc1nc2ncncc2[nH]1
inactive: NCI-H23 lung 101% | NCI-H226 lung 92.5% | NCI-H322M lung 102% | HOP-62 NSCLC 82.5% | NCI-H460 lung 110% | HOP-92 NSCLC 153% | NCI-H522 lung 101% | A549/ATCC NSCLC 103% | 786-0 renal 93.9% | COLO 205 colon 120%

COc1cc2ncnc(Nc3ccc(F)c(Cl)c3)c2cc1NC(=O)/C=C/CN1CCCCC1
active: NCI-H23 lung -54.1% | NCI-H226 lung -83.4% | NCI-H322M lung -1.5% | HOP-62 NSCLC -51.9% | NCI-H460 lung -69.9% | HOP-92 NSCLC -83.6% | NCI-H522 lung -56.9% | A549/ATCC NSCLC -76.9% | 786-0 renal -81.7% | COLO 205 colon -76.6%

CC(C)=CCc1cc2c(cc1O)C1=C(C(=O)C3=C(NCCS3(=O)=O)C1=O)C(C=C(C)C)O2 (stereo not given)
active: NCI-H522 lung -4.35%
inactive: NCI-H23 lung 25.7% | NCI-H226 lung 57.9% | NCI-H322M lung 11.4% | HOP-62 NSCLC 25.3% | NCI-H460 lung 17.7% | HOP-92 NSCLC 115% | A549/ATCC NSCLC 65.8% | 786-0 renal 58.7% | COLO 205 colon 29.4%

Nc1c(C(=O)c2ccccc2)sc2nc(-c3cccs3)ccc12
inactive: NCI-H23 lung 36.8% | NCI-H226 lung 63.5% | NCI-H322M lung 51.1% | HOP-62 NSCLC 44.5% | NCI-H460 lung 12.1% | HOP-92 NSCLC 69.6% | A549/ATCC NSCLC 19.6% | 786-0 renal 51.7%
active: NCI-H522 lung -25.7% | COLO 205 colon -21.8%

O=C(Cc1ccc(/C=C/C(=O)c2ncc[nH]2)cc1)Nc1ccc(S(F)(F)(F)(F)F)cc1
inactive: NCI-H23 lung 68.5% | NCI-H226 lung 93.7% | NCI-H322M lung 95% | HOP-62 NSCLC 93.8% | NCI-H460 lung 98.2% | HOP-92 NSCLC 97% | NCI-H522 lung 65.8% | A549/ATCC NSCLC 76.7% | 786-0 renal 88.5% | COLO 205 colon 82.7%

O=C(Cc1ccc(/C=C/C(=O)c2ncc[nH]2)cc1)Nc1ccc(Br)cc1
active: HOP-62 NSCLC 3.97% | NCI-H460 lung -3.31% | 786-0 renal -27%
inactive: NCI-H23 lung 34.8% | NCI-H226 lung 46.5% | NCI-H322M lung 58.1% | HOP-92 NSCLC 77.4% | NCI-H522 lung 13.2% | A549/ATCC NSCLC 39.4% | COLO 205 colon 20.7%

Clc1ccc(/C=C/c2cc(N3CCOCC3)c3cc(Cl)c(Cl)cc3n2)cc1
active: NCI-H522 lung -43.7% | 786-0 renal -11%
inactive: NCI-H23 lung 100% | NCI-H226 lung 85.5% | NCI-H322M lung 94.3% | HOP-62 NSCLC 122% | NCI-H460 lung 95% | HOP-92 NSCLC 96.6% | A549/ATCC NSCLC 79.9% | COLO 205 colon 98.1%

CCN(CCN(C)C)C(=O)CNCc1cc(C(N)=O)ccn1
inactive: NCI-H23 lung 101% | NCI-H226 lung 89.1% | NCI-H322M lung 106% | HOP-62 NSCLC 87% | NCI-H460 lung 108% | HOP-92 NSCLC 87.2% | NCI-H522 lung 78.1% | A549/ATCC NSCLC 72.4% | 786-0 renal 103% | COLO 205 colon 108%

CCS(=O)(=O)N1CCN(c2ccc(Nc3ncc(C(N)=O)c(NC4CC4)n3)cc2)CC1
inactive: NCI-H23 lung 75.9% | NCI-H226 lung 73.1% | NCI-H322M lung 79.4% | HOP-62 NSCLC 59.3% | NCI-H460 lung 60.3% | HOP-92 NSCLC 87.4% | NCI-H522 lung 59.2% | A549/ATCC NSCLC 62.2% | 786-0 renal 89%
active: COLO 205 colon 1.91%

CO[C@@H](C)Cn1c(=O)n(C)c2cnc3ccc(-c4cncc(C(C)(C)O)c4)cc3c21
active: NCI-H23 lung -2.1% | NCI-H226 lung -12.7% | NCI-H322M lung -15.2% | HOP-62 NSCLC -14.5% | NCI-H460 lung 5.83% | HOP-92 NSCLC -24% | NCI-H522 lung 3.46% | A549/ATCC NSCLC -11.7% | 786-0 renal -11.1% | COLO 205 colon -24.6%
